The nature of assay [1]: NCI Yeast Anticancer Drug Screen. Data for the rad50 strain (AID 155).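 Further: 0% = growth of vehicle-only cultures of the same strain.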 Conditions: S. cerevisiae rad50 strain growth inhibition; at 50.0 µM; stronger effect = higher value. Put shortly:
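Cells are treated with compound, grown, and their growth is then scored against vehicle-only cultures of the same repair-deficient yeast strain.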

The nature of assay [2]: NCI Yeast Anticancer Drug Screen. Data for the mec2-1 strain (AID 157). Conditions: S. cerevisiae mec2-1 strain, at 50.0 µM, stronger effect = higher value. In short, it runs like this:
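Vehicle-treated cultures served as reference for growth inhibition of compound-exposed mec2-1 yeast.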

Assay [3] can be described thus: NCI Yeast Anticancer Drug Screen. Data for the sgs1 mgt1 strain (AID 161).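 Further: 0% = growth of cultures given vehicle only.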 Conditions: S. cerevisiae sgs1 mgt1 strain, at 50.0 µM, stronger effect = higher value. In short, it runs like this: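 Genetically altered yeast, compound exposure, growth inhibition relative to vehicle.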
Assay [4] can be described thus: NCI Yeast Anticancer Drug Screen. Data for the cln2 rad14 strain (AID 165).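 Further: 0% = growth equal to vehicle treated cultures.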 The settings on record: S. cerevisiae cln2 rad14 strain, at 50.0 µM, stronger effect = higher value. Put shortly: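 Each compound was tested on cln2 rad14 yeast. Inhibition of growth was calculated against vehicle-exposed controls.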
Assay [5] is described as follows: NCI Yeast Anticancer Drug Screen. Data for the bub3 strain (AID 167). Conditions: S. cerevisiae bub3 mutant strain, at 50.0 µM, stronger effect = higher value. In short, it runs like this:
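Part of a panel of yeast mutants defective in DNA damage repair or cell cycle regulation. Each strain is grown with compound, and inhibition is calculated relative to solvent-treated cultures.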

Assay [6] can be described thus: NCI Yeast Anticancer Drug Screen. Data for the mlh1 rad18 strain (AID 175). Conditions: S. cerevisiae mlh1 rad18 strain growth inhibition; at 50.0 µM; stronger effect = higher value. Put shortly: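 Vehicle-treated cultures served as the reference for growth inhibition in a yeast strain carrying DNA damage repair alterations exposed to each compound.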

This is part of a sample that, as a whole, favours compounds with a hit. Of some 79,000 tested, about 15% had one in any assay. Values without a mark were called inactive. Calls of active or inactive are those of the source. No stated cut-off is given here; in the data, active means growth inhibition above about 70%; inactive means the rest.

For `OCC1(CO)CCCO1`, the growth inhibition in assay [1] is 4.15%; in assay [2] it was -21.9%; in assay [3], -10.4%; in assay [4], 5.1%; in assay [5], -0.4%; in assay [6], 2.55%.
Consider `Cc1noc(/N=C/c2ccccc2)c1C`, for which the growth inhibition was -6.8% in assay [1]; -5.45% in assay [2]; -5.3% in assay [3]; -28.1% in assay [4]; 4.4% in assay [5]; -2.5% in assay [6].
In the case of `CC(=S)N=Cc1c(N)[nH]n(-c2ccccc2)c1=O`, the growth inhibition in assay [1] was -40.5%; in assay [2], -12.8%; in assay [3], -24.6%; in assay [4], -0.3%; in assay [5], -20.1%; in assay [6], -24.5%.
In the case of `Nc1ccccc1N=Cc1cc(F)ccc1[N+](=O)[O-]`, the growth inhibition in assay [1] is 0.05%; in assay [2], 4.4%; in assay [3], 28.2%; in assay [4] it was -48.9%; in assay [5] it was 4.4%; in assay [6] it was 1.35%.
Take `COCN(COC)c1nc(CCC(Br)(Br)Br)nc(N(COC)COC)n1`: the growth inhibition in assay [1] is 36.5%; in assay [2] it was 11.5%; in assay [3], 21.9%; in assay [4] it was 37%; in assay [5] it was -2.85%; in assay [6], 31%.
Regarding `COc1ccc(CCCCl)c(C2=NCCc3ccccc32)c1`, the growth inhibition in assay [1] was 25.2%; in assay [2] it was 12.7%; in assay [3], -17.3%; in assay [4] it was 12.2%; in assay [5], -0.55%; in assay [6], 1.95%.
Regarding `O=C(c1ccc(Cl)cc1)c1ccc2ccccc2c1`, the growth inhibition in assay [1] is -5.3%; in assay [2] it was -8.6%; in assay [3], 5.35%; in assay [4], -3.4%; in assay [5], 7.8%; in assay [6], 4.1%.
Consider `CC(NC(=O)c1ccccc1)c1ccc[nH]1` (stereo not given), for which the growth inhibition was 8.75% in assay [1]; -9.2% in assay [2]; 0.05% in assay [3]; -15.2% in assay [4]; -25.6% in assay [5]; -0.15% in assay [6].
Turning to `CCOc1ccc(/C=C/c2ccc3ccccc3[n+]2C)cc1OCC`, the growth inhibition in assay [1] is 16.1%; in assay [2] it was 9%; in assay [3], -5.3%; in assay [4], -14%; in assay [5] it was -1.35%; in assay [6] it was 19.7%.
Consider `CC(=O)Oc1c(C)c2c(O)c3c1C1=C(OCOC1=C(C)C3=O)/C(C)=C\C(C)(O)C(O)C(C)C(O)C1C(=O)OC(C(C)C1O)C(C)(O)/C=C/C=C(C)C(=O)N2` (stereo not given), for which the growth inhibition in assay [1] is 16.2%; in assay [2], 3.65%; in assay [3], -10.4%; in assay [4] it was 8.95%; in assay [5], 9.7%; in assay [6], 5.5%.
For the molecule `CN(C)CCCNCc1c[nH]c(=O)[nH]c1=O`, the growth inhibition is -4.75% in assay [1]; 6.55% in assay [2]; -9.9% in assay [3]; -7.4% in assay [4]; -4.85% in assay [5]; -25.9% in assay [6].
For the molecule `Cn1c(O)c2c(c1O)C(=Nc1ccccc1)c1ccccc1C2=O`, the growth inhibition in assay [1] is 89.2% (active); in assay [2], 98.5% (active); in assay [3], 93% (active); in assay [4], 94.2% (active); in assay [5], 98.6% (active); in assay [6], 97.9% (active).
As to `Nc1ccc(-c2cc[cH-]c2)cc1.[Fe+2].c1cc[cH-]c1`, the growth inhibition was 8.2% in assay [1]; 10.3% in assay [2]; 10.8% in assay [3]; 12.2% in assay [4]; 21.4% in assay [5]; 22.6% in assay [6].
For the molecule `COC1=CC(=O)C(C(C)=O)=C(O)C1=O`, the growth inhibition in assay [1] was 0.05%; in assay [2], -7.95%; in assay [3] it was -6.5%; in assay [4] it was 4.7%; in assay [5], -5.6%; in assay [6], -4.05%.
For `O=C1c2cc3c(cc2CC12Cc1cc4c(cc1C2)CCC4)CCC3`, the growth inhibition is -14.6% in assay [1]; 1.4% in assay [2]; -8% in assay [3]; 7.45% in assay [4]; -3% in assay [5]; -1.35% in assay [6].
For the molecule `O=C(O)c1cc2c([nH]1)-c1cccnc1C(=O)C2=O`, the growth inhibition is -9.6% in assay [1]; -11.3% in assay [2]; -15.8% in assay [3]; -18.8% in assay [4]; -1.4% in assay [5]; 14.1% in assay [6].
As for `CC(C)(C)OC(=O)NC1CCC(C(C)(C)C)CC1` (stereo not given), the growth inhibition in assay [1] is 1.95%; in assay [2] it was -2.95%; in assay [3] it was -4%; in assay [4], 8.65%; in assay [5], 7.9%; in assay [6], 24.1%.
Take `CC(C)(C)N/N=C(\C(=O)Nc1cccc(Cl)c1)C1C(=O)Nc2ccccc2S1=O` (stereo not given): the growth inhibition in assay [1] is -31.1%; in assay [2], -43.8%; in assay [3], -24.6%; in assay [4], 10.7%; in assay [5] it was -11.2%; in assay [6] it was 8.75%.
`CCC[CH2][Ge]([Cl])([Cl])[CH2]CCC`: the growth inhibition was 28.6% in assay [1]; 30.8% in assay [2]; 30.9% in assay [3]; 14.9% in assay [4]; 40.9% in assay [5]; 33.4% in assay [6].
`COC(=O)c1cc(C(=O)OC)c(C(=O)OC)cc1C(=O)OC`: the growth inhibition in assay [1] was -1.35%; in assay [2], -1.25%; in assay [3], 15.8%; in assay [4], -37.8%; in assay [5] it was 4.2%; in assay [6] it was 22.1%.

The values are drawn from PubChem BioAssay (NCI).
